Measurements from PubChem BioAssay (Tox21).
Records with an inconclusive call do not appear. A number with no mark means an inactive call. Calls follow the shape of the dose curve; as a rule, active = well fitted activation curve with a large enough effect in the repeat runs; inconclusive = weak or mixed curves; inactive = flat fitted curve, though single readings scatter.

Assay: A CellTox Green Cytotoxicity Assay to monitor cytotoxicity in HepG2 cells - 16 hour (AID 1224876); also: nearly all actives have a fitted effect of over 45% in size
Details: CellTox Green fluorescence; series mostly up to 76.8 µM; cytotoxicity increase: at the top concentration
Text: National Center for Advancing Translational Sciences [NCATS]
NIH Chemical Genomics Center [NCGC]
U.S. Environmental Protection Agency [EPA]
National Institutes of Environmental Health Sciences [NIEHS]
National Toxicology Program [NTP]
Cell-based models are critical for drug discovery. Determining the natural cytotoxic effects resulting from test compounds is an essential research activity. A CellTox Green Cytotoxicity Assay to monitor cytotoxicity in real time of continues cell culture during 40 hours of the compound treatment was used to screen Tox21 10K library compounds in HepG2 cells. CellTox Green Cytotoxicity Assay is a nonlytic, homogeneous, biofluorescent method to measure cytotoxicity in cell culture after experimental manipulation. The assay system uses a proprietary asymmetric cyanine dye that is excluded from viable cells but preferentially stains the dead cell's DNA. […] Viable cells produce no appreciable increases in fluorescence. Therefore, the fluorescence signal produced by the binding interaction with dead cell DNA is proportional to cytotoxicity.
The mixture of HepG2 cell suspension and reagents were dispensed at 600cells/6 ul/well in 1536-well tissue culture treated black solid bottom plates using a Multidrop dispenser. After the assay plates were incubated at a 37 C/5% CO2 incubator for 5 hours, 23 nL of compounds dissolved in DMSO, positive and negative controls was transferred to the assay plate by a pintool work station. The plates were incubated at 37 C for 40 hours. The fluorescence intensity were measured at 0h, 8h, 16h, 24h, 32h and 40h time points using ViewLux plate reader during compound treatment.
% is scaled to controls: 0 for no effect and ±100 for the full control effect.

Compared with `Nc1ccc(Oc2ccc(N)c(N)c2)cc1`, `CCCCCCOc1ccc(N)cc1` is lower in “cytotoxicity increase” value: 22.5% for the first, 20% for the second.

Compared with `CC1CN(c2ccccc2)NC1=O` (stereo not given), `CCOC(=O)C(Br)c1ccccc1` (stereo not given) is lower in “cytotoxicity increase” value: 0.26% for the first, -0.257% for the second.

First: CCN(CC)C(=O)N(CC)CC
Second: CCOC(=O)NCCC[Si](OCC)(OCC)OCC
The “cytotoxicity increase” value of the first is higher: 10.6% for the first, 2.73% for the second.

Compared with `CCC/C=C/CO`, `CCCCCCC` is higher in “cytotoxicity increase” value: -0.648% for the first, 0.694% for the second.

Compared with `OC[C@H]1O[C@@H](O[C@H]2[C@H](O)[C@@H](O)[C@H](O)O[C@@H]2CO)[C@H](O)[C@@H](O)[C@H]1O`, `CCCC1CCC(=O)O1` (stereo not given) is lower in “cytotoxicity increase” value: -0.636% for the first, -6.66% for the second.

First: CO[Si](C)(C)OC
Second: CC(C)OC(C)C
The “cytotoxicity increase” value of the first is higher: 0.001% for the first, -1.77% for the second.

Going from `O=C1CCCc2ccccc21` to `O=C(O)c1cccc(Cl)c1Cl`, the “cytotoxicity increase” value rises from -6.26% to -5.16%.

Compared with `CCCCCCCCOC(=O)CCCCCCCCC(=O)OCCCCCCCC`, `C=CCCCCCCCCO` is higher in “cytotoxicity increase” value: -16.1% for the first, 26.9% for the second.

Compared with `COC(=O)C(C)O` (stereo not given), `CC(C)O` is higher in “cytotoxicity increase” value: -0.0857% for the first, 1.4% for the second.

Going from `COc1cc(Cl)ccc1Cl` to `Clc1cccc(-c2cc(Cl)cc(Cl)c2)c1`, the “cytotoxicity increase” value rises from 8.74% to 19.9%.

Going from `O=C(C(Cl)Cl)N1CCOC12CCCCC2` to `O=C(Cl)c1cccc([N+](=O)[O-])c1`, the “cytotoxicity increase” value rises from -12.9% to -6.2%.

Going from `CC(C)S` to `CC(C)(C)c1cccc(O)c1`, the “cytotoxicity increase” value rises from 1.72% to 18.1%.

First: FC(F)(F)C(Cl)(Cl)Cl
Second: O=Cc1ccc(F)c(Br)c1
The “cytotoxicity increase” value of the first is higher: 8.21% for the first, 0.241% for the second.

Going from `C[C@@H](N)C(=O)O` to `Cc1ncc(CO)c(CN)c1O`, the “cytotoxicity increase” value falls from 4.26% [at 35.3 µM] to -6.73% [at 35.3 µM].

First: CCN(CC)CC1CCCCN1CC(=O)N1c2ccccc2C(=O)Nc2cccnc21 (stereo not given)
Second: CN1CCC[C@@H]1Cc1c[nH]c2ccc(CCS(=O)(=O)c3ccccc3)cc12
The “cytotoxicity increase” value of the first is higher: 13.2% [at 35.3 µM] for the first, -16.3% [at 35.3 µM] for the second.

Compared with `CO[C@@]1(NC(=O)CSCC#N)C(=O)N2C(C(=O)O)=C(CSc3nnnn3C)CS[C@@H]21`, `COc1ccccc1N1CCN(CCCNc2cc(=O)n(C)c(=O)n2C)CC1` is lower in “cytotoxicity increase” value: -6.23% [at 35.3 µM] for the first, -10.7% [at 35.3 µM] for the second.

First: CCc1nnc(NS(=O)(=O)c2ccc(N)cc2)s1
Second: NC(=O)NS(=O)(=O)c1ccc(Cl)cc1
The “cytotoxicity increase” value of the first is higher: 0.806% [at 35.3 µM] for the first, -3.01% [at 35.3 µM] for the second.

Going from `Cc1cn([C@@H]2O[C@H](CO)[C@@H](O)[C@@H]2F)c(=O)[nH]c1=O` to `CC(=O)O[C@H]1CC[C@@]2(C)C(=CC[C@@H]3[C@@H]2CC[C@]2(C)C(C(C)=O)=CC[C@@H]32)C1`, the “cytotoxicity increase” value falls from -0.607% [at 35.3 µM] to -2.48% [at 35.3 µM].

Compared with `CN(CCCN1c2ccccc2CCc2ccccc21)CC(=O)c1ccc(Cl)cc1`, `O=C1N(c2ccccc2)c2ccccc2C1(Cc1ccncc1)Cc1ccncc1` is lower in “cytotoxicity increase” value: 13% [at 35.3 µM] for the first, 3.51% [at 35.3 µM] for the second.

Going from `CC(C)NC[C@@H](O)COc1cccc2ccccc12` to `CCCC(CCC)(C(=O)OCC)C(=O)OCC`, the “cytotoxicity increase” value falls from 1.44% [at 35.3 µM] to -3% [at 35.3 µM].
